# Laboratory results: PubChem BioAssay (NCI)
# The panel holds about 83,000 compounds, 20% with a hit somewhere; the sample as a whole holds those more often.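 48-hour exposure, single concentration, 96-well plates; percent growth endpoint where 0 means no net growth. Active: below 10.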 Unmarked numbers belong to inactive results. Active and inactive are the calls of the source.
# Assays:
# Experiment in all cases: NCI-60 one-dose screen, 48 h (100 = growth as untreated, 0 = no growth, -100 = all killed)
# SR leukemia = conditions: 10 µM
# RPMI-8226 leukemia = conditions: 10 µM
# OVCAR-8 ovarian = conditions: 10 µM
# OVCAR-5 ovarian = conditions: 10 µM
# OVCAR-4 ovarian = conditions: 10 µM
# SK-OV-3 ovarian = conditions: 10 µM
# OVCAR-3 ovarian = conditions: 10 µM
# NCI/ADR-RES ovarian = conditions: 10 µM
# T-47D breast = conditions: 10 µM
# BT-549 breast = conditions: 10 µM
# MDA-MB-435 melanoma = conditions: 10 µM
# SW-620 colon = conditions: 10 µM
# MCF7 breast = conditions: 10 µM unless noted
# HCT-116 colon = conditions: 10 µM
# HCC-2998 colon = conditions: 10 µM
# KM12 colon = conditions: 10 µM
# IGROV1 ovarian = conditions: 10 µM
# HS 578T breast = conditions: 10 µM
SMILES,growth (SR leukemia),growth (RPMI-8226 leukemia),growth (OVCAR-8 ovarian),growth (OVCAR-5 ovarian),growth (OVCAR-4 ovarian),growth (SK-OV-3 ovarian),growth (OVCAR-3 ovarian),growth (NCI/ADR-RES ovarian),growth (T-47D breast),growth (BT-549 breast),growth (MDA-MB-435 melanoma),growth (SW-620 colon),growth (MCF7 breast),growth (HCT-116 colon),growth (HCC-2998 colon),growth (KM12 colon),growth (IGROV1 ovarian),growth (HS 578T breast)
CC(C)=C(NC(=O)c1ccccc1)C(=O)O,95.4%,87.4%,104%,101%,118%,112%,107%,111%,116%,110%,110%,102%,112%,117%,101%,99.6%,–,–
Cc1ccc(/C(C#N)=C/c2ccc3c(c2)OCO3)cc1,25.5%,77%,94%,112%,–,82.8%,73.8%,44.5%,64.1%,87.1%,-11.1% (active),32%,49.7%,72.8%,74.3%,26.1%,72.4%,83.8%
COc1cc(C(=O)N/N=C/c2cccc([N+](=O)[O-])c2)cc(OC)c1OC,28.5%,77.1%,83.1%,83.7%,–,67.2%,12.2%,38.1%,51.9%,–,1.31% (active),23.8%,–,23.9%,52.7%,19%,60.6%,49.3%
NC(=S)NN=C1CCCC1,88%,72.6%,68.8%,–,74.4%,110%,47.6%,42.9%,40.8%,107%,103%,72.8%,21.7%,8.81% (active),97.7%,101%,93.4%,95.5%
Cc1nc2ccccc2c(C(=O)O)c1O,95.6%,179%,102%,91.4%,116%,95.3%,113%,94.5%,91.3%,–,112%,110%,103%,88.3%,89%,120%,–,88.1%
Cc1c(C(=O)O)c(=O)n(-c2ccccc2)n1C,123%,107%,103%,110%,–,107%,141%,101%,98.8%,114%,107%,–,112%,113%,106%,120%,117%,–
Cc1cc(/C=C/c2ccc3cc(N(C)C)ccc3[n+]2C)c(C)n1-c1ccccc1,2.29% (active),-30.2% (active),-60.4% (active),–,10.4%,-32.2% (active),-73.3% (active),24.7%,-47.3% (active),-52.2% (active),-49.8% (active),7.4% (active),-11.6% (active),-10.3% (active),0.715% (active),-62.1% (active),3.27% (active),-9.95% (active)
CCCC(=O)Nc1ccc2c(c1)CN1C(=O)c3ccccc3C1=N2,103%,106%,98.2%,–,107%,110%,102%,99.5%,101%,107%,106%,105%,96%,102%,85.4%,97.5%,111%,119%
CC(=O)OC1CC2C(C)(C)OC3CC(=O)OCC32C2CCC3(C)C(=CCC3c3ccoc3)C12C (configuration not stated),91.1%,72.8%,108%,–,105%,108%,93.8%,124%,88.3%,126%,97.8%,112%,87.8%,106%,80.7%,98.9%,58.2%,93.6%
N#CCCN(CCCN1CCOCC1)CN1C(=O)c2ccccc2C1=O,71.8%,108%,111%,106%,–,–,120%,109%,96%,128%,108%,114%,95.8%,109%,–,112%,102%,113%
Nc1ncnc2c1nc(N)n2C1OC(CO)C(O)C1O (configuration not stated),-3.14% (active),5.98% (active),2.25% (active),-12.9% (active),-2.8% (active),–,-12.9% (active),-45.2% (active),-46.3% (active),-83.6% (active),-80.3% (active),-11.8% (active),-20.5% (active),1.19% (active),-82% (active),-77.3% (active),–,-13.9% (active)
O=C1C=CC2=C3c4cc(O)c(O)cc4CC3(O)COC2=C1O (configuration not stated),109%,90%,97.2%,104%,110%,113%,123%,101%,113%,–,111%,101%,98.1%,99%,–,114%,–,115%
Nc1nc(N)c2cc(S(=O)(=O)c3cccc(C(F)(F)F)c3)ccc2n1,46%,63.1%,40.7%,48%,–,72.8%,79.2%,52.6%,74.1%,76.8%,31.7%,25.4%,43.1%,15.6%,37.4%,53.1%,39.5%,80.1%
COc1cc(/C=N\Nc2ccccc2)ccc1OC(=O)c1ccccc1,49.6%,54.3%,80.1%,64.4%,–,–,70.5%,51.2%,36.1%,91%,44.5%,69.8%,56.4%,–,74.9%,8.69% (active),60.6%,87.6%
CCc1ccc(/C(C#N)=C/C=C/c2ccccc2)cc1,3.53% (active),3.92% (active),34.3%,77.7%,–,–,-11.2% (active),8.57% (active),35.3%,68.5%,-17.5% (active),21%,16.2%,–,60.8%,35.1%,35.9%,39.7%
CC1(C(N)=O)CCC(C(=O)O)C1(C)C (configuration not stated),111%,100%,105%,98.2%,102%,94.4%,119%,110%,91.3%,99.7%,97.4%,111%,88.4%,–,99.4%,111%,–,105%
CN(C)c1nc2c([nH]1)c(=O)n(C)c(=O)n2C,102%,91.7%,96.9%,104%,112%,–,–,106%,–,103%,111%,102%,–,97%,89.8%,109%,101%,93.2%
O=C1N(C[P+](c2ccccc2)(c2ccccc2)c2ccccc2)CCCN1C[P+](c1ccccc1)(c1ccccc1)c1ccccc1,89%,115%,99.5%,110%,107%,–,101%,111%,–,103%,105%,109%,98.7%,97%,–,111%,98%,99.8%
CC(=O)OCC1OC(OC2=C(CC=C(C)C)C(=O)c3ccccc3C2=O)C(OC(C)=O)C(OC(C)=O)C1OC(C)=O (configuration not stated),-42.9% (active),-13.1% (active),53.6%,89.7%,–,84.4%,-33.1% (active),32.4%,-61.3% (active),-6.85% (active),-17.1% (active),11.1%,-60.2% (active),1.75% (active),77.9%,5.15% (active),68%,18%
O=C(c1ccccc1)C1CCC1,92.7%,98.9%,99.1%,109%,–,100%,108%,107%,99.7%,–,112%,103%,71.5%,–,100%,105%,114%,115%
